Here are results for nine molecules from PubChem BioAssay.

Each structure is given as a SMILES string. Active and inactive are the calls of the source. Unless noted, the rule behind the calls is not given here.

A short description of test [1]: compound effects on lung adenocarcinoma cell viability – A549, calcein-AM fluorescence, 48 h, basal, profiling panel (AID 1162). Note: test concentration not given here. Particulars: higher = more signal.
A short description of test [2]: compound effects on differentiated 3T3-L1 adipocyte viability – cell-based, 3T3-L1 adipocytes, calcein-AM fluorescence, 48 h, basal, profiling panel (AID 1163). Note: test concentration not given here. Conditions: 3T3-L1 adipocytes viability, higher = more signal.
Test [3] can be described thus: compound effects on hepatocellular carcinoma cell viability – HepG2, calcein-AM fluorescence, 48 h, basal, profiling panel (AID 1164). Note: test concentration not given here. Conditions: higher = more signal.
A short description of test [4]: compound effects on multiple myeloma cell viability – MM1S, calcein-AM fluorescence, 48 h, basal, profiling panel (AID 1165). Note: test concentration not given here. Conditions: higher = more signal.
A short description of test [5]: calcein-AM signal in unstimulated myeloma cells – cell-based, calcein-AM fluorescence, 48 h, PK04 Diversity Set, profiling panel (AID 1166).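 Note: cells grown under basal conditions without added stimulus; test concentration not given here.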 Conditions: RPMI8226 myeloma viability, higher = more signal.
Test [6] can be described thus: JC-1 mitochondrial signal, unstimulated HepG2 cells – cell-based, JC-1 fluorescence, 24 h, 100 nL compound, profiling panel (AID 1167). Note: test concentration not given here. Conditions: HepG2 mitochondrial potential, higher = more signal.
The nature of test [7]: JC-1 mitochondrial signal, unstimulated adipocytes – cell-based, JC-1 fluorescence, 3T3-L1 adipocytes, 24 h, 100 nL compound, profiling panel (AID 1168). Note: test concentration not given here. Particulars: JC-1 mitochondrial fluorescence, higher = more signal, called active from +8 up or from −8 down.
Test [8] is described as follows: JC-1 mitochondrial signal, unstimulated myeloma cells – cell-based, JC-1 fluorescence, RPMI8226, 24 h, 100 nL compound, profiling panel (AID 1169). Note: test concentration not given here. Particulars: JC-1 mitochondrial potential fluorescence, higher = more signal.
A short description of test [9]: JC-1 mitochondrial signal, unstimulated MM1S myeloma – cell-based, JC-1 fluorescence, 24 h, 100 nL compound, profiling panel (AID 1170). Note: test concentration not given here. Particulars: MM1S mitochondrial potential, higher = more signal.
Test [10] in a line: resazurin metabolic signal in A549 cells – cell-based, resazurin fluorescence, 24 h, PK04 Diversity Set, profiling panel (AID 1171). Note: test concentration not given here. Particulars: A549 viability, higher = more signal, called active from +8 up or from −8 down.
A short description of test [11]: resazurin metabolic signal in HepG2 cells – cell-based, resazurin fluorescence, 24 h, PK04 Diversity Set, profiling panel (AID 1172). Note: test concentration not given here. Particulars: HepG2 viability, higher = more signal.
Test [12] in a line: budding yeast growth changes without added modifier – OD600, strain BY4716, 24 h, basal condition, primary screen (AID 1173). Particulars: S. cerevisiae BY4716 growth, OD600, 24 h; higher = more signal, called active from +8 up or from −8 down.
Test [13] can be described thus: viability profiling in MM1S myeloma cells – cell-based, resazurin fluorescence, basal, 24 h, PK04 Diversity Set, profiling panel (AID 1174). Note: test concentration not given here. Particulars: higher = more signal, called active from +8 up or from −8 down. (In general: Resazurin is reduced to fluorescent resorufin, in cell work by metabolically active cells.)
The target of test [14] is Dihydroorotate dehydrogenase (quinone), mitochondrial (Plasmodium falciparum (isolate 3D7)) (UniProt Q08210). The test is described as follows: inhibition of P. falciparum DHODH – biochemical, C-terminal His tag, absorbance 600 nm, primary screen (AID 1175).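 Note: recombinant parasite enzyme with a five histidine tag at its C terminus; test concentration not given here.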 Particulars: PfDHODH enzyme, DCIP absorbance 600 nm; higher = more signal, called active from +8 up or from −8 down.

Test [15] in a line: inhibition of PAO1 biofilm formation – strain PAO1, LB-PBS medium, absorbance 600 nm, primary screen (AID 1176). Note: test concentration not given here. Particulars: P. aeruginosa PAO1 growth/biofilm, A600, 12 h; higher = more signal.
Test [16] is described as follows: growth modulation of vineyard yeast isolate – strain RM11-1a, OD600, basal, 24 h, primary screen (AID 1177).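 Note: cultures grown under basal conditions with no added stressor; test concentration not given here.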 Particulars: S. cerevisiae RM11-1a growth, OD600, 24 h; higher = more signal, called active from +8 up or from −8 down.
Test [17] in a line: growth of efflux-deficient E. coli DRC39 – strain DRC39, OD650, 24 h, E. coli filamentation inducers, primary screen (AID 1178).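 Note: growth measured as culture turbidity by optical density at 650 nm; test concentration not given here.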 Particulars: E. coli DRC39 acrAB, higher = more signal, called active from +8 up or from −8 down.
Test [18] can be described thus: growth of efflux-deficient E. coli DRC39 – strain DRC39, OD650, 48 h, E. coli filamentation inducers, primary screen (AID 1179).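 Note: screen aims at cell division blockers that make cells filament.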 Particulars: E. coli DRC39 delta-acrAB growth, higher = more signal, called active from +8 up or from −8 down.
Test [19] in a line: viability profiling in RPMI8226 myeloma cells – cell-based, resazurin fluorescence, basal, 24 h, PK04 Diversity Set, profiling panel (AID 1180).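 Note: RPMI8826 multiple myeloma cell line at 5000 cells per well; test concentration not given here.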 Particulars: higher = more signal.
In test [20] the target is E3 ubiquitin-protein ligase XIAP (Homo sapiens) (UniProt P98170). The test is described as follows: small molecules binding XIAP protein – biophysical, small-molecule microarray, fluorescence 635 nm, primary screen (AID 1181).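 Note: score merges 667 nm emission and signal to noise over triplicate slides.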 Particulars: higher = more signal.
Sequence of E3 ubiquitin-protein ligase XIAP (Homo sapiens) (P98170 whole entry, looked up): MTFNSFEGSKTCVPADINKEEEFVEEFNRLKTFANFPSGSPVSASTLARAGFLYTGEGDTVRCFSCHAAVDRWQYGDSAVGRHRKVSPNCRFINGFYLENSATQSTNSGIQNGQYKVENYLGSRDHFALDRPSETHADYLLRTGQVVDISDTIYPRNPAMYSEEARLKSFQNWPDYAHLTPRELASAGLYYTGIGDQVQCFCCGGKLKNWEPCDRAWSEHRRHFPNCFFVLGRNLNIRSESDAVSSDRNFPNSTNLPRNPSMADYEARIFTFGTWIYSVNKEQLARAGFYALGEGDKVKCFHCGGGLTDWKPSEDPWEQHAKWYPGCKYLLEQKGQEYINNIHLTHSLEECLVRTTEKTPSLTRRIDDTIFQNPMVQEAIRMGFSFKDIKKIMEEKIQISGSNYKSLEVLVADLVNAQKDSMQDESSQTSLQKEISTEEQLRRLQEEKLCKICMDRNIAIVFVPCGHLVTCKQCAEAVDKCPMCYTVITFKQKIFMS

Sequence of Dihydroorotate dehydrogenase (quinone), mitochondrial (Plasmodium falciparum (isolate 3D7)) (Q08210 whole entry, looked up): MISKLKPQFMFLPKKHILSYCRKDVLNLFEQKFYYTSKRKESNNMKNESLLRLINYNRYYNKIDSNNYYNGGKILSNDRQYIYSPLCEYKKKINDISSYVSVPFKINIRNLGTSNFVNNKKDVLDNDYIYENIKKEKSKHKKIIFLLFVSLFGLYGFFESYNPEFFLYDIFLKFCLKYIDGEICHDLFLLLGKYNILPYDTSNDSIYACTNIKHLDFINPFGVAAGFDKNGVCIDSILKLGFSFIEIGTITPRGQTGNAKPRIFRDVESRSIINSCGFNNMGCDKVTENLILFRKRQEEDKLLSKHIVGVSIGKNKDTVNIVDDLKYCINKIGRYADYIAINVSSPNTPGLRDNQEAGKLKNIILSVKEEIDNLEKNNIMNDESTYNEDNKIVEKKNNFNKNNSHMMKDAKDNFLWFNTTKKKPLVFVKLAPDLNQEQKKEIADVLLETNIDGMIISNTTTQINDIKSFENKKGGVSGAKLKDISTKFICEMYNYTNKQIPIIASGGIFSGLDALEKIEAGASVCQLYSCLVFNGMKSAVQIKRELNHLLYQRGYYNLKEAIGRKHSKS

For `COc1ccc(C(O)C2C=CC3C(=O)N(c4ccccc4)C(=O)C3N2Nc2ccc([N+](=O)[O-])cc2)cc1OCc1ccccc1` (stereo not given), the z-score in [1] is -0.805; in test [2], -0.64; in test [3], -1.09; in [4], 0.324; in test [5], -0.378; in [6], -0.608. Besides, the z-score in test [7] is -1.46 (inactive); in [8], -0.215; in [9] it was -0.693; in test [10] it was 0.317 (inactive); in test [11], -0.46; in test [12] it was 0.948 (inactive). For the same molecule, the z-score in test [13] is -0.644 (inactive); in [15] it was 2.14 (inactive); in [16], -0.384 (inactive); in [17], -0.908 (inactive); in test [18] it was -0.337 (inactive); in [19], -0.839. In addition, the composite z-score in test [14] was 0.323 (inactive); in [20], -0.0655.

For `COc1ccc(NN2C(C(O)c3ccc(OC)c(OCc4ccccc4)c3)C=CC3C(=O)N(C4CCCCC4)C(=O)C32)cc1` (stereo not given), the z-score in test [1] was 0.412; in [2], -0.714; in [3] it was 0.337; in [4], -0.257; in [5], 0.0417; in [6] it was 0.348. Besides, the z-score in test [7] was 0.353 (inactive); in test [8], 0.0161; in [9] it was -1.33; in test [10], 0.817 (inactive); in test [11] it was 1.03; in test [12], -1.76 (inactive). For the same molecule, the z-score was 0.0269 (inactive) in [13]; 0.946 (inactive) in test [15]; -0.221 (inactive) in test [16]; -0.101 (inactive) in test [17]; 1.19 (inactive) in test [18]; 0.0424 in test [19]. The values for the composite z-score in [14] and in [20] were -0.0522 (inactive) and -0.141, respectively.

For the molecule `[N-]=[N+]=NCc1ccccc1C[C@]1(C(=O)NCCN2CCOCC2)N=C(c2ccc(OCCCO)cc2)O[C@H]1c1ccccc1N=[N+]=[N-]`, the z-score is -0.872 in test [1]; 0.233 in test [2]; -1.61 in test [3]; -1.68 in test [4]; -0.806 in test [5]; 0.815 in test [6]. Besides, the z-score was 0.707 (inactive) in test [7]; -1.02 in test [8]; -1.16 in test [9]; -0.901 (inactive) in [10]; -0.854 in test [11]; -0.318 (inactive) in test [12]. Further, the z-score in test [13] is -0.739 (inactive); in test [15], 1.57 (inactive); in test [16], 0.145 (inactive); in [17], 1.73 (inactive); in [18], 1.08 (inactive); in [19] it was -1.85. Besides, the composite z-score is 0.345 (inactive) in test [14] and 0.317 in [20].

As to `C=CCN1C(=O)[C@]2(O[C@H](CCO)[C@@H]([Si](C)(C)c3ccc(OC)cc3)[C@@H]2C)c2cc(NC(=O)[C@H](C)O)ccc21`, the z-score in test [1] is -1.18; in test [2] it was 0.449; in [3], -1.92; in test [4], -2.85; in test [5], -4.33; in test [6] it was -1.55. For the same molecule, the z-score in test [7] was -0.612 (inactive); in [8], -1.03; in [9] it was -0.061; in [10], -0.848 (inactive); in test [11] it was -0.646; in test [12], -0.151 (inactive). The z-score in test [13] was -1.43 (inactive); in test [15], 0.0943 (inactive); in test [16], 2.79 (inactive); in test [17], -0.483 (inactive); in test [18] it was -0.955 (inactive); in test [19] it was -2.8. Besides, the composite z-score is 0.235 (inactive) in test [14] and 0.0223 in [20].

In the case of `C=C(COC)C(=O)CC[C@H](OC(C)=O)c1cccc(OCCO)c1`, the z-score was -0.0614 in test [1]; 1.55 in test [2]; -0.116 in test [3]; -2.94 in [4]; -1.07 in test [5]; -0.331 in test [6]. For the same molecule, the z-score in test [7] is 0.715 (inactive); in test [8], 1.18; in [9] it was 0.471; in test [10] it was -1.07 (inactive); in [11], -1.32; in [12] it was -0.764 (inactive). Moreover, the z-score in test [13] was -0.854 (inactive); in test [15], -0.73 (inactive); in [16] it was -0.496 (inactive); in [17], -1.03 (inactive); in test [18], -0.639 (inactive); in test [19] it was -1.27. In addition, the composite z-score in test [14] is -0.859 (inactive); in [20], 0.0346.

For `C#CCN(C(/C=C/c1ccccc1)CO)C(C(=O)O)c1ccccc1` (stereo not given), the z-score in test [1] is -0.341; in test [2] it was 1.45; in [3] it was -0.996; in [4], -0.659; in test [5], -1.23; in [6], 0.277. The z-score is 1.08 (inactive) in test [7]; -0.782 in test [8]; 0.0117 in [9]; -0.668 (inactive) in test [10]; -0.589 in test [11]; -2.64 (inactive) in [12]. Moreover, the z-score in test [13] is 0.274 (inactive); in test [15], -0.565 (inactive); in [16] it was -0.643 (inactive); in test [17], 1.6 (inactive); in test [18] it was -0.198 (inactive); in test [19], -0.0777. The composite z-score was -3.17 (inactive) in [14] and -0.175 in test [20].

As for `COC(=O)C[C@@H]1C[C@H](C)[C@]2(O1)C(=O)N(Cc1ccccc1)c1ccc(NC(C)=O)cc12`, the z-score in test [1] is -0.0958; in test [2], 0.663; in [3], -0.258; in test [4], 0.186; in [5], -0.804; in [6], -0.0913. Also, the z-score was -0.551 (inactive) in test [7]; -0.183 in test [8]; 0.229 in test [9]; -0.982 (inactive) in test [10]; -0.873 in test [11]; -1.15 (inactive) in test [12]. Further, the z-score in test [13] was -1.19 (inactive); in [15], -0.0582 (inactive); in test [16] it was 0.0057 (inactive); in [17], -0.768 (inactive); in [18], -1.33 (inactive); in test [19], -0.888. Also, the composite z-score in test [14] is 0.281 (inactive); in test [20], 0.123.

`CC(C)C(=C=CC[C@@H](O)c1ccccc1OCCO)C[C@@H](O)c1ccccn1`: the z-score is -0.158 in [1]; 0.0388 in [2]; -0.0925 in test [3]; -0.757 in test [4]; 0.0845 in test [5]; -0.687 in test [6]. Moreover, the z-score is -0.425 (inactive) in test [7]; -0.0863 in test [8]; -0.0458 in [9]; 0.248 (inactive) in test [10]; -0.347 in test [11]; -1.09 (inactive) in test [12]. Further, the z-score in [13] was 0.0716 (inactive); in test [15], 0.142 (inactive); in [16], -0.435 (inactive); in test [17] it was -0.749 (inactive); in test [18], -0.628 (inactive); in test [19], 0.221. The composite z-score in [14] was -9.29 (active); in test [20], 0.0709.

As for `CC(C)N1C(=O)[C@@]2(c3ccc([N+](=O)[O-])cc3)CC(=O)N(CC34CC5CC(CC(C5)C3)C4)[C@@H]2c2ccc(CO)cc21`, the z-score in test [1] was 0.192; in [2] it was -1.22; in test [3] it was 1.36; in [4], 0.496; in test [5], 0.13; in test [6] it was 0.396. Moreover, the z-score in test [7] was 0.888 (inactive); in test [8], -0.361; in [9] it was -0.512; in [10] it was -0.695 (inactive); in test [11] it was -0.0685; in test [12], 0.601 (inactive). For the same molecule, the z-score in [13] was -1.02 (inactive); in [15] it was -0.0902 (inactive); in test [16] it was 0.156 (inactive); in [17], 0.101 (inactive); in test [18], 0.0457 (inactive); in test [19], -0.629. Further, the composite z-score in [14] is -4.98 (inactive); in test [20], -0.0224.
